The values below come from PubChem BioAssay (Tox21).

“And” between values parts separate entries of the source, which are not always exact repeats. Identical values can stand only once. Records with an inconclusive call do not appear. Values without a mark were called inactive. The source made the active and inactive calls. Calls follow the shape of the dose curve; as a rule, active = well fitted activation curve with a large enough effect in the repeat runs; inconclusive = weak or mixed curves; inactive = no such curve, though single readings can be large or run the other way.
% is scaled to controls: 0 for no effect and ±100 for the full control effect; potency is read from the fitted curve at half-maximal effect.

Sequence of Nuclear receptor subfamily 1 group I member 2 (Rattus norvegicus) (Q9R1A7 whole entry, looked up): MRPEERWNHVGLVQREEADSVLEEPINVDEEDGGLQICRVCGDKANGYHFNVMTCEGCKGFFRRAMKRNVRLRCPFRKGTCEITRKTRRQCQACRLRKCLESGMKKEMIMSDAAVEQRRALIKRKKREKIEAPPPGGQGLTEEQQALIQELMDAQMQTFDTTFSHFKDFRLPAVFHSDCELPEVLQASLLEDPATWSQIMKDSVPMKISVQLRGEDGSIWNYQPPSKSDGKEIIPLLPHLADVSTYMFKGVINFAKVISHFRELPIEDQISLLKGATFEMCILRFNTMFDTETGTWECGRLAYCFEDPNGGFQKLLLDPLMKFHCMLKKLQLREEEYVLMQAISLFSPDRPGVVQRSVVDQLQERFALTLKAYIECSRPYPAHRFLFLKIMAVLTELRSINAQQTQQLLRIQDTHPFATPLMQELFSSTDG

In the test the target is Nuclear receptor subfamily 1 group I member 2 (Rattus norvegicus) (UniProt Q9R1A7). Description: Rat pregnane X receptor (rPXR) activation by small molecules, qHTS assay (AID 1346983). Also: nearly all actives have a fitted effect of over 20% in size. The conditions noted are these: rPXR luciferase reporter cells, One-Glo luminescence, 24 h; max activation: hits give high values. An excerpt:
National Center for Advancing Translational Sciences [NCATS] NIH Chemical Genomics Center [NCGC] U.S. Environmental Protection Agency [EPA] National Institutes of Environmental Health Sciences [NIEHS] National Toxicology Program [NTP] Assay overview: The Pregnane X receptor (PXR), a ligand activated nuclear receptor plays a critical role in the regulation of genes involved in drug metabolism and transporters. PXR binds xenobiotics and when compounds interact with PXR produces enhanced expression of CYP3A genes. In humans PXR activation and CYP3A4 induction can be problematic due to their interactions with co-medicated drugs and decrease their efficacy or increase their own metabolism. However, there are known species-specific differences with regard to PXR activation that should be taken into account when animal PXR data are extrapolated to humans. A cell based rat PXR (rPXR) assay (developed by Puracyp, Inc., CA) was used to assess the activation of rPXR.
Assay Protocol Summary: rPXR cells were dispensed at 2,000 per well in 5uL of assay medium into white, solid-bottom 1536-well plates using a Multidrop Combi dispenser (Thermo Scientific). The assay plates were incubated at 37 C for 5hr before transferring 23 nL of test compounds dissolved in DMSO and positive control via Pintool station (Wako). The assay plates were incubated at 37 C for 24 hr. Then 5ul One-Glo assay reagent (Promega) was added to each plate by a Flying Reagent Dispenser (FRD, Aurora Discovery) and following 30 min incubation at room temperature, luciferase activity was quantified on a ViewLux plate reader (Perkin Elmer).
On the technique in general: qHTS replaces the single test concentration by a dilution series.
In the case of `CC(C)Nc1cccnc1N1CCN(C(=O)c2cc3cc(NS(C)(=O)=O)ccc3[nH]2)CC1`, the max activation was 0.79%.

Consider `CCOc1ccccc1O[C@H](c1ccccc1)[C@H]1CNCCO1`, for which the max activation is -0.272%. Same read-out and setting: the figure for `CN1CCCN=C1COC(=O)C(O)(c1ccccc1)C1CCCCC1` (stereo not given) is -0.811%.

In the case of `CCOC(=O)c1ccc(C#Cc2ccc3c(c2)C(C)(C)CCS3)nc1`, the Potency is 10 µM (active). Turning to `CC(=O)OCC(=O)NCCCOc1cccc(CN2CCCCC2)c1`, the max activation is -1.53%.

Regarding `O=C(O)CCC(=O)C(=O)O`, the max activation was -0.816%. As for `CN1CCCC(n2nc(Cc3ccc(Cl)cc3)c3ccccc3c2=O)CC1` (stereo not given), the max activation was -1.86%. The same measure, in the same setting: under `C[C@]1(Cn2ccnn2)[C@H](C(=O)O)N2C(=O)C[C@H]2S1(=O)=O` stands -2%. Turning to `COc1cc(N)c(Cl)cc1C(=O)NC1CCN(CCCOc2ccc(F)cc2)CC1OC` (stereo not given), the max activation is -2.9%. As for `CC1(C)O[C@@H]2C[C@H]3[C@@H]4C[C@H](F)C5=CC(=O)C=C[C@]5(C)[C@H]4[C@@H](O)C[C@]3(C)[C@]2(C(=O)CO)O1`, the Potency was 8.91 µM (active). As for `CN1CCCC(CC2c3ccccc3Sc3ccccc32)C1` (stereo not given), the max activation is -1.72%.

On to `O=C1c2ccccc2C(=O)C1c1ccc(Br)cc1`, for which the Potency was 11.2 µM (active). On to `O=C(/C=C/c1ccc(O)c(O)c1)O[C@@H]1C[C@@](OC(=O)/C=C/c2ccc(O)c(O)c2)(C(=O)O)C[C@@H](O)[C@@H]1O`, for which the max activation was -5.53%. The same measure, in the same setting: under `CCCCN1CCCC1C(=O)Nc1c(C)cc(C)cc1C` (stereo not given) stands 14.6%; under `C=C1c2cccc(O)c2C(O)=C2C(=O)[C@]3(O)C(O)=C(C(N)=O)C(=O)[C@@H](N(C)C)[C@@H]3[C@@H](O)[C@H]12`, -2.64%; under `Oc1cccc(O)c1O`, -5.99%. Same read-out and setting: under `C[C@]12CC[C@@H]3c4ccc(O)cc4CC[C@H]3[C@@H]1CC[C@@H]2OC(=O)CCC1CCCC1` stands 4.34% and -0.252%; under `Nc1cccc2c1CN(C1CCC(=O)NC1=O)C2=O` (stereo not given), -1%; under `CN(C)CCC=C1c2ccccc2C=Cc2ccccc21`, 0.747%. Still for that read-out and setting: the figure for `CCn1cc(C(=O)O)c(=O)c2cc(F)c(N3CCNCC3)cc21` is 7.46%; for `O=C(CCCN1CC=C(n2c(=O)[nH]c3ccccc32)CC1)c1ccc(F)cc1` it is 0.857%. For the molecule `CCCCOc1ccc(OCCCN2CCOCC2)cc1`, the max activation was -1.82%.

In the case of `CN(C)CCN1C(=O)c2ccccc2N(C)c2ccccc21`, the max activation is 5.5%. On the same count and under the same terms, the figure for `COc1cc(C(=O)NCCCCCC(=O)O)cc(OC)c1OC` is -0.807%. Regarding `CO/N=C(/C(=O)N[C@@H]1C(=O)N2C(C(=O)O)=C(COC(N)=O)CS[C@H]12)c1ccco1`, the max activation was -0.884%.

`CC(CN(C)C)C(C)(O)Cc1ccc(Cl)cc1` (stereo not given): the max activation was -1.26%. Same read-out and setting: under `CN1CC(=O)N2[C@H](c3ccc4c(c3)OCO4)c3[nH]c4ccccc4c3C[C@@H]2C1=O` stands 0.614%. As to `C[C@@H]1CC(=O)NN=C1c1ccc(NN=C(C#N)C#N)cc1`, the Potency is 14.1 µM (active).

Regarding `Clc1ccc(Nc2nnc(Cc3ccncc3)c3ccccc23)cc1`, the max activation is 1.3%. On the same count and under the same terms, under `CCOC(C)=O` stands -1.67%. The same measure, in the same setting: under `C[C@@H](O)[C@H]1C(=O)N2C(C(=O)O)=C([C@H]3CCCO3)S[C@H]12` stands -4.46%.

As to `OC[C@H]1O[C@@H](n2cnc3c(=S)nc[nH]c32)[C@H](O)[C@@H]1O`, the max activation was -1.15%.

As to `CCCCCCNC(=O)n1cc(F)c(=O)[nH]c1=O`, the max activation was -10.4%. Turning to `COc1ncnc(NS(=O)(=O)c2ccc(N)cc2)c1OC`, the max activation is -3.86%.

As to `CC1(C)[C@@H](OC(=O)CCC(=O)O)CC[C@]2(C)[C@H]3C(=O)C=C4[C@@H]5C[C@@](C)(C(=O)O)CC[C@]5(C)CC[C@@]4(C)[C@]3(C)CC[C@@H]12`, the max activation is -0.478%. As for `Cc1ccc(Cl)c(Nc2ccccc2C(=O)O)c1Cl`, the max activation was 0.813%.

With `CN1C(C(=O)Nc2ccccn2)=C(O)c2sccc2S1(=O)=O`, the max activation was -1.49%. Same read-out and setting: under `COc1ccccc1N1CCN(CCCCNC(=O)c2ccc(-c3ccc(C(C)=O)cc3)cc2)CC1` stands -3.31%; under `CCOc1ccc(Cc2nccc3cc(OCC)c(OCC)cc23)cc1OCC`, -4.93%. Still for that read-out and setting: under `O=C(O)CCc1nc(-c2ccccc2)c(-c2ccccc2)o1` stands -4.22%.
